# An excerpt weighted towards active compounds, which were near 32% of everything screened.
# CYP2C9 activ: increases human cytochrome P450 2C9 activity. P11712. recombinant CYP2C9, luciferin-H conversion, luminescence; stronger effect = higher value; factor 1 = untreated enzyme, 0 = blocked. activation factor at 5 µM. hit rate 1.4% among 96,000;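 active = activation factor of 2 or more for CYP2C9 at a 5 µM dose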;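 note: 0 = sulfaphenazole-blocked wells and 1 = vehicle-only wells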
# CYP2C9 inhib: inhibitors of human CYP2C9. P11712. CYP2C9 Supersomes, luciferin-H conversion, luminescence. inhibition, % at 5 µM. hit rate 20% among 96,000. AID 777;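 active = blocking of liver enzyme CYP2C9 beyond about 50% at 5 µM, limit read from the data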
# PostGolgi yeast: growth inhibition of a yeast mutant, post-Golgi transport screen; post-Golgi transport phenotypic cell assay; inhibition, % at 10 µM; hit rate 0.9% among 98,000;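 note: yeast cells grown in 1536-well plates; yeast grown about 18 h at 30C before absorbance read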
# PostGolgi ctrl: yeast control strain growth, post-Golgi counter-screen | efflux-deficient yeast background strain, growth absorbance A615, 16 h | hit rate 5% among 98,000 | inhibition, % at 10 µM
# CYP2C19 activ: increases human CYP2C19 enzyme activity. P33261. recombinant CYP2C19, luciferin-H EGE luminescence; stronger effect = higher value; 0 = fully inhibited enzyme, 1 = untreated enzyme. activation factor at 5 µM. 96,000 tested, under 10 active. AID 1025;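 active = activation factor of at least 2 at 5 µM in the primary screen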;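 note: 0 = wells with 2.5 mM tranylcypromine and 1 = vehicle-only wells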
# Target sequence (P33261 whole entry, looked up): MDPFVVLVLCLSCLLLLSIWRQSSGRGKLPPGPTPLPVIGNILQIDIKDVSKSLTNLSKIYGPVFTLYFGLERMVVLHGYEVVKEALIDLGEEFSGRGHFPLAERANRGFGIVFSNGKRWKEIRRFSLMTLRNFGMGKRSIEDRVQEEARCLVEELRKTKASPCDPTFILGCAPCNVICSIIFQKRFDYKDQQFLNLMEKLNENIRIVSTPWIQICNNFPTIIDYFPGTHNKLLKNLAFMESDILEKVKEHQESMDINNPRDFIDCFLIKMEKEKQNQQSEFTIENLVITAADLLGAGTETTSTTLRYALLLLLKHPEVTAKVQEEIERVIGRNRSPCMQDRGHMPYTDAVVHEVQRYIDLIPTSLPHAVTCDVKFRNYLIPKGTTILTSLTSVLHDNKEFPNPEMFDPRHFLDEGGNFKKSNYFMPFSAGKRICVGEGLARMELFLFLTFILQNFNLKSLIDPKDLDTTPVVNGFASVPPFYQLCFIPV
# CYP2C19 inh: inhibitors of human CYP2C19. AID 778. inhibition, % at 5 µM. CYP2C19 Supersomes, luciferin-H EGE luminescence, 30 min. P33261. hit rate 21% among 96,000;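 active = CYP2C19 inhibition above a set limit at 5 µM in the primary screen, cut at about 50% in these data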;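 note: plate controls were negative control wells for no effect and 2.5 mM tranylcypromine positive control for full effect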
# An asterisk follows results filed as active; . = no result given. Cut-off read from the data, not from the text of the source, unless noted: active = inhibition above about 30%; inactive = the rest.
SMILES,CYP2C9 activ,CYP2C9 inhib,PostGolgi yeast,PostGolgi ctrl,CYP2C19 activ,CYP2C19 inh
CCN(CC)c1ccc(CN2CCCCCC2)cc1,1.1,-7,-4,7,1.1,-7
Cc1ccc(C(=O)Nc2ccc3c(c2)ncn3C)cc1,0.9,9,0,5,1.1,-8
CCN(C(=O)COc1cc(=O)n(C)c2ccccc12)c1cccc(Cl)c1,1.6,-57,0,11,0.3,69*
Cc1ccc(Nc2nc(-c3sc(NC(=O)c4cccc(Cl)c4)nc3C)cs2)cc1,0.9,8,-5,2,0.6,40
Cc1cc(C)nc(NC(=O)CSc2ccccn2)n1,.,.,-1,-13,.,.
O=C(COC(=O)c1cccc(NC(=O)c2ccco2)c1)c1ccc(Br)cc1,2.3*,-134,-1,7,0.9,11
N=c1cc(C2(O)CCCCC2)n2c(nc3ccccc32)s1,0.4,58*,7,5,0.7,31
COc1ccccc1CNC(=O)c1cc2c(C)nn(Cc3ccc(F)cc3)c2s1,0.2,78*,-4,33*,0.6,38
CC(C)Oc1ccc(CNC(=O)CC(c2ccccc2)c2cc(Cl)ccc2O)cc1 (stereo not given),0,96*,1,24,0.1,87*
Cc1cccc(N(C)C(=O)COc2cc(=O)n(C)c3ccccc23)c1,1,3,-13,7,0.7,26
O=C(Oc1ccc(Cl)c2cccnc12)N1CCCCC1,0.7,28,-3,7,0.5,55*
C=CCc1ccc(OCCOc2ccc(/C=N/n3cnnc3)cc2OCC)c(OC)c1,0.6,44,-6,10,0.4,61*
CN(C)c1c([N+](=O)[O-])ncn1C,0.9,9,6,9,0.9,14
COc1ccccc1Oc1nc2c(c(=O)n(Cc3ccccc3F)c(=O)n2C)n1C,1.1,-10,-1,26,0.4,60*
O=C(NC1=NCCS1)C1Cc2ccccc2CN1C(=O)c1ccccc1 (stereo not given),0.6,42,-1,9,0.2,79*
CC(=O)c1c(C)[nH]c(C(=O)NCc2cccs2)c1C,0.9,13,7,1,0.9,8
CCOC(=S)N/C(=N\S(=O)(=O)c1ccc(C)cc1)c1ccccc1,0.1,91*,-2,10,0.5,46
Cc1nc2ccccc2n1CCc1nc2c3ccccc3nc(SCC(=O)NCc3ccco3)n2n1,0.3,72*,-1,9,0.7,31
O=C(OCCN1CCN(c2ncc(C(F)(F)F)cc2Cl)CC1)c1ccc(F)cc1,0.3,69*,6,11,0.7,27
COc1ccccc1CC(=O)Nc1cc(Cl)ccc1O,1.9,-91,-6,4,0.5,51*
COC(=O)CNC(=O)c1nn(-c2cccc(OC)c2)c(=O)c2ccccc12,0.8,16,4,12,1,3
O=C(NCc1cc(C(F)(F)F)cc(C(F)(F)F)c1)C12CN(Cc3ccccc3)CC1C(c1cccc([N+](=O)[O-])c1)=NO2 (stereo not given),0.6,36,-8,0,0.7,26
Cc1ccccc1NC(=O)c1ccccc1O,0.8,16,-1,12,0.9,10
CCOC(=O)CC(=O)CSc1ccc2nnc(-c3cccc(F)c3)n2n1,0.5,50,-12,1,1,-2
Cc1ccc(C)c(N2CCN(C(=O)c3cc4ccccc4oc3=O)CC2)c1,0.8,20,3,27,0.6,38
SMILES,CYP2C9 activ,CYP2C9 inhib,PostGolgi yeast,PostGolgi ctrl,CYP2C19 activ,CYP2C19 inh
Nc1nc2n(n1)C(c1cccc(Cl)c1)CC(c1ccc(F)cc1)N2 (stereo not given),0.9,14,-7,6,0.1,89*
O=C(Nc1ccc(-n2nncc2-c2ccco2)cc1)c1cc2ccccc2oc1=O,0.4,63*,12,6,0.6,44
CCCN(CCC)CC(=O)Nc1cccc2c1OCO2,0.7,34,-1,4,0.6,38
COc1ccc(-c2nc(C#N)c(NCc3ccc(C)cc3)o2)cc1OC,0.5,53*,3,5,0.9,15
C/C(CC(=O)NCc1ccco1)=N\NC(=O)Cc1ccc(Cl)cc1,0.9,7,-11,0,0.9,10
Cn1c(=O)c(=O)n(C)c2cc(S(=O)(=O)N3CCN(Cc4ccccc4)CC3)ccc21,0.5,51*,4,10,1,-2
O=C(CSc1nc(Nc2ccccc2)nc(N2CCOCC2)n1)N1CCCC1,0.8,25,17,8,1,4
O=S(=O)(Cc1ccccc1)N1CCc2ccccc2C1,3.7*,-270,4,6,0,97*
O=C(CCc1ccccc1)NNC(=O)C1CCCCC1,1,0,-5,-6,1,3
CC1CCc2cc(F)ccc2N1C(=O)C1(C)CC1(Cl)Cl (stereo not given),0.6,36,-2,17,0.4,56*
CSc1nsc(SC)c1C(=O)NCCNS(=O)(=O)c1ccc(C)cc1,0.5,45,-2,16,0.8,19
COC(=O)CNC(=O)CNC(=O)c1nn(-c2ccc(OC)c(Cl)c2)c(=O)c2ccccc12,0.5,48,14,35*,0.7,32
Cc1ccc(S(=O)(=O)N2CCC(C(=O)N[C@H](C(=O)NCC3CCCO3)C(C)C)CC2)cc1 (stereo not given in full),1,-1,-3,-3,1,5
COc1ccc(C2(C(=O)NCC3CCCO3)CCOCC2)cc1 (stereo not given),1,4,0,14,0.8,18
Fc1cccc(Nc2nc3ccccc3n3nnnc23)c1,0.7,25,3,7,0.9,7
Cc1ccc(C)c(S(=O)(=O)N2CCN(CC(=O)Nc3ccc4c(c3)OCCO4)CC2)c1,1,-1,-6,12,0.2,85*
C=CCn1c(N)c(C(=O)OC(C)CC)c2nc3ccccc3nc21 (stereo not given),0.2,83*,-2,38*,0.4,56*
C=C(C)CC(NCc1ccco1)c1ccc(OC)cc1 (stereo not given),0.9,6,31*,10,0.8,24
Cc1ccc(CNC(=O)C2C3C=CC(C3)C2C(=O)O)cc1 (stereo not given),0.9,13,-1,4,0.5,53*
Cc1ccccc1S(=O)(=O)c1c(C)cc(-c2ccccc2)[nH]c1=O,0.8,18,-3,-7,1,-2
O=C(Nc1cccc(F)c1)C1CCCN1S(=O)(=O)c1cccc2cccnc12 (stereo not given),0.2,81*,2,17,0.2,80*

# Compound activity: PubChem BioAssay, several laboratories
